Results on 19 molecules are retold here after PubChem BioAssay (EPA / NIEHS).

Values joined by “and” are separate entries in the source; they are usually repeats but may differ in a detail not shown here. Equal entries are not always repeated. Results filed as inconclusive are left out. Where a structure was tested more than once in an assay, its records may differ in their call. Active and inactive are the calls of the source. How the source made its calls: active means hit-call score of the fitted dose curve at least 0.9, where 1 is the maximum; inconclusive means response in the unintended direction; inactive means score below 0.9.

The target of experiment [1] is rat CYP2C11, Cyp2c11 (gene 29277) (UniProt P08683). Put plainly: NVS_ADME_rCYP2C11: NovaScreen (NVS) CYP450-related Enzyme Activity (ADME) Assay for rat CYP2C11 (AID 2283118). The method in brief:
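Cell-free recombinant rat enzyme with fluorescent substrate; readout 0.33 h after dosing, loss of signal versus acetonitrile control. Initial duplicate single-point at 10 uM; actives rerun in concentration series.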

Experiment [2] deals with rat CYP2C12, Cyp2c12 (gene 25011) (UniProt P11510). Briefly: NVS_ADME_rCYP2C12: NovaScreen (NVS) CYP450-related Enzyme Activity (ADME) Assay for rat CYP2C12 (AID 2283119). The method in brief: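 Cell-free recombinant rat CYP2C12 activity read by fluorescence 0.5 h after dosing; loss of signal versus acetonitrile control. Primary screen in duplicate at 10 uM; actives then run in concentration-response format.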
Sequence of rat CYP2C12, Cyp2c12 (gene 25011) (P11510 whole entry, looked up): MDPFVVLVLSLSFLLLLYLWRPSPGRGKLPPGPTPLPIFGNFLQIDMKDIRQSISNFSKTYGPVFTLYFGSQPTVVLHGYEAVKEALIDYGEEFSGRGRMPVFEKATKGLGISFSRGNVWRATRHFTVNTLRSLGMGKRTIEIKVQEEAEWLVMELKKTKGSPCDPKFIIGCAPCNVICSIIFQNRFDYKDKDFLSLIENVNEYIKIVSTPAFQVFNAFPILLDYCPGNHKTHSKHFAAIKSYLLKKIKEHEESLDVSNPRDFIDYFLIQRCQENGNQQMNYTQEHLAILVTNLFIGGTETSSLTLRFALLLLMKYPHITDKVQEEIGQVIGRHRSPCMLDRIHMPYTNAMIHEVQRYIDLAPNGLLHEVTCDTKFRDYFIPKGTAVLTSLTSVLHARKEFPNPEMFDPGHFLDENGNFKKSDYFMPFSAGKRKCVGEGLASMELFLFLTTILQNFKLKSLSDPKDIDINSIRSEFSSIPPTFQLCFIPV

For experiment [3], the target named is rat CYP3A2, Cyp3a2 (gene 266682) (UniProt P05183). Briefly: NVS_ADME_rCYP3A2: NovaScreen (NVS) CYP450-related Enzyme Activity (ADME) Assay for rat CYP3A2 (AID 2283128). The gist of the method: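 Cell-free rat CYP3A2 enzyme assay with fluorescent substrate, read 0.5 h after dosing. Primary duplicate screen at 10 uM; actives run in concentration-response up to 20 uM, relative to acetonitrile baseline.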
Sequence of rat CYP3A2, Cyp3a2 (gene 266682) (P05183 whole entry, looked up): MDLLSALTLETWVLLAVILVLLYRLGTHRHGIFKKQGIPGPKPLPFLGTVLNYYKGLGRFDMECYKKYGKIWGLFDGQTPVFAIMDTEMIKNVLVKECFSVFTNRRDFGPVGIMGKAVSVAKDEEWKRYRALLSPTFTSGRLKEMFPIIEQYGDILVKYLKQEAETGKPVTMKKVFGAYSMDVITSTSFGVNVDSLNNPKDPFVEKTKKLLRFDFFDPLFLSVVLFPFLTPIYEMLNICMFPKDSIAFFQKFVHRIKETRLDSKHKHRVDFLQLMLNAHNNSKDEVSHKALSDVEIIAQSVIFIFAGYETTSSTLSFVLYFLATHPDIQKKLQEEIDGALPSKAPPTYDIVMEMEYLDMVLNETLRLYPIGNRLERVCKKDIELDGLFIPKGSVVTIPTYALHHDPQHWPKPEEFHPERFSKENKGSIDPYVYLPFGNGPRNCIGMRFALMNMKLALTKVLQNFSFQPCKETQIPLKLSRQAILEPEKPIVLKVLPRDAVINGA

Experiment [4] concerns the target human Acetylcholinesterase (AChE), ACHE (gene 43) (UniProt P22303). Put plainly: NVS_ENZ_hAChE: NovaScreen (NVS) Enzymatic Assay for human Acetylcholinesterase (AChE) (AID 2283129). The method in brief: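 Cell-free colorimetric enzyme-activity assay; compounds read 0.33 hour after dosing, loss of signal vs DMSO baseline. Primary screen in duplicate at 25 uM single concentration, with active compounds retested in concentration series.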

In experiment [5] the target is human AKT serine/threonine Kinase 2 (AKT2), AKT2 (gene 208) (UniProt P31751). Briefly: NVS_ENZ_hAKT2: NovaScreen (NVS) Enzymatic Assay for human AKT serine/threonine Kinase 2 (AKT2) (AID 2283141). The method in brief: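 Cell-free fluorescence/electrophoretic mobility shift readout of recombinant human AKT2 activity, 1 h after chemical dosing. Duplicate primary screen at 25 uM, then singleton concentration-response up to 50 uM; loss of signal versus DMSO baseline.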
Sequence of human AKT serine/threonine Kinase 2 (AKT2), AKT2 (gene 208) (P31751 whole entry, looked up): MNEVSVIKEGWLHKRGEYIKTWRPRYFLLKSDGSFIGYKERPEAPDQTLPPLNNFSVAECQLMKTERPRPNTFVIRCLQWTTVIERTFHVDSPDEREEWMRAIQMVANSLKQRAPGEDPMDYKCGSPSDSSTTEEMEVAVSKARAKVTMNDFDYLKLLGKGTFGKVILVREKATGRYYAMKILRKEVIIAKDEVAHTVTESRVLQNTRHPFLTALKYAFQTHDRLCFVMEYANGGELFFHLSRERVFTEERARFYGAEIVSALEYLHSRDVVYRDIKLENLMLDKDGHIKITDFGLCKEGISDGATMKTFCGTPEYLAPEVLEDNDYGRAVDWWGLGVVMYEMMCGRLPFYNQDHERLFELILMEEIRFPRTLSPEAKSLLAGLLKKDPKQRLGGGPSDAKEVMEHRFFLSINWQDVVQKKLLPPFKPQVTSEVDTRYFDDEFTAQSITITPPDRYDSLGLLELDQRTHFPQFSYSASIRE

In a further experiment the test system is rat CYP3A1, gene 25642. Briefly: NVS_ADME_rCYP3A1: NovaScreen (NVS) CYP450-related Enzyme Activity (ADME) Assay for rat CYP3A1 (AID 2283126). The method in brief: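 Cell-free recombinant CYP assay with fluorescent substrate, read 0.5 h after dosing. Screened at 10 uM in duplicate, hits at up to 20 uM in concentration-response; loss of signal versus acetonitrile baseline.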

For another experiment, the target named is Caspase-3 (Homo sapiens) (UniProt P42574). Briefly: NVS_ENZ_hCASP3: NovaScreen (NVS) Enzymatic Assay for human Caspase 3 (CASP3) (AID 2283139). The gist of the method: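 Recombinant human caspase-3 from E. coli with a fluorogenic substrate, read by fluorescence 1 h after dosing. Primary screen in duplicate at 25 uM. Actives (for example ≥30% inhibition) rerun as concentration-response up to 50 uM.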

Experiment [6] addresses rat CYP2A2, Cyp2a2 (gene 24895) (UniProt P15149). Put plainly: NVS_ADME_rCYP2A2: NovaScreen (NVS) CYP450-related Enzyme Activity (ADME) Assay for rat CYP2A2 (AID 2283116). The method in brief: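 Cell-free recombinant rat CYP2A2 activity with fluorogenic substrate, fluorescence read 0.2 h after dosing. Chemicals screened at 10 uM in duplicate, hits then run in concentration-response up to 20 uM; signal loss versus acetonitrile baseline.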

Experiment [7] deals with rat CYP2D2, Cyp2d26 (gene 25053) (UniProt P10634). Briefly: NVS_ADME_rCYP2D2: NovaScreen (NVS) CYP450-related Enzyme Activity (ADME) Assay for rat CYP2D2 (AID 2283124). The method in brief:
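Recombinant rat CYP2D2 in a cell-free fluorogenic activity assay, fluorescence read 0.75 h after dosing. Primary screen in duplicate at 10 uM; actives re-run singly in concentration-response to 20 uM, relative to acetonitrile.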

Experiment [8] deals with human Caspase 5 (CASP5), CASP5 (gene 838) (UniProt P51878). Briefly: NVS_ENZ_hCASP5: NovaScreen (NVS) Enzymatic Assay for human Caspase 5 (CASP5) (AID 2283137). The method in brief: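 E. coli-derived enzyme, cell-free, 2 h incubation, fluorescence intensity. 25 uM duplicate single-point; hits → concentration series to 50 uM. DMSO baseline, positive/negative controls on every plate.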
Sequence of human Caspase 5 (CASP5), CASP5 (gene 838) (P51878 whole entry, looked up): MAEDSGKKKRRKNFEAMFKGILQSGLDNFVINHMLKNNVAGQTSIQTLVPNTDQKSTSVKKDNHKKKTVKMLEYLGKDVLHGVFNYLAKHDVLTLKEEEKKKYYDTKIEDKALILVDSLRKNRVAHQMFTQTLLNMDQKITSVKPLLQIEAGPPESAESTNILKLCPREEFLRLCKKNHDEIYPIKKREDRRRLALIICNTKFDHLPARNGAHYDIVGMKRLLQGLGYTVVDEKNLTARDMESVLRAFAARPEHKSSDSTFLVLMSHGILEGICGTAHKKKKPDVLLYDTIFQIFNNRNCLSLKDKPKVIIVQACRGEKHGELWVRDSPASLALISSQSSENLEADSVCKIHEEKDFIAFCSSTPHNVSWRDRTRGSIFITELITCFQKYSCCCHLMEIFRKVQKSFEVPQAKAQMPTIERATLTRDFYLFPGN

The target of experiment [9] is rat CYP2C13, Cyp2c13 (gene 171521) (UniProt P20814). Put plainly: NVS_ADME_rCYP2C13: NovaScreen (NVS) CYP450-related Enzyme Activity (ADME) Assay for rat CYP2C13 (AID 2283121). The method in brief: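 Recombinant rat CYP2C13 with fluorogenic substrate, 0.75 h cell-free incubation; primary screen in duplicate at 10 uM, actives followed in concentration series. Fluorescence loss relative to acetonitrile control indicates inhibition.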
Sequence of rat CYP2C13, Cyp2c13 (gene 171521) (P20814 whole entry, looked up): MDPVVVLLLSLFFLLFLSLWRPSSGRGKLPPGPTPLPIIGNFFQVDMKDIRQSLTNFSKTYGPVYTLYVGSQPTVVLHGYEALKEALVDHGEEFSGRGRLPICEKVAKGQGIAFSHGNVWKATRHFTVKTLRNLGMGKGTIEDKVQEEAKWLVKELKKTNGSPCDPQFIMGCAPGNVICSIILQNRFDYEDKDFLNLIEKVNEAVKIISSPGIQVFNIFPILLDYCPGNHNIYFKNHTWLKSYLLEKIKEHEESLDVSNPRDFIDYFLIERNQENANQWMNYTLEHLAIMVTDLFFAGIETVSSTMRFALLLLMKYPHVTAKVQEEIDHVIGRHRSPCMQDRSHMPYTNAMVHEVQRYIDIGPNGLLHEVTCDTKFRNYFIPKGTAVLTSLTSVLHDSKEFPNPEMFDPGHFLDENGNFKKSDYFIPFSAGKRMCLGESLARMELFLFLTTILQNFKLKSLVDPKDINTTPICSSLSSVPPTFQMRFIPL

For experiment [10], the target named is human AKT serine/threonine Kinase 1 (AKT1), AKT1 (gene 207) (UniProt P31749). Put plainly: NVS_ENZ_hAKT1: NovaScreen (NVS) Enzymatic Assay for human AKT serine/threonine Kinase 1 (AKT1) (AID 2283138). The method in brief: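 Recombinant AKT1, specific substrate, cell-free; 1 h; fluorescence intensity/electrophoretic mobility shift. Duplicate single-point 25 uM, then singleton CRC max 50 uM. DMSO = negative control/baseline; signal loss = inhibition.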
Sequence of human AKT serine/threonine Kinase 1 (AKT1), AKT1 (gene 207) (P31749 whole entry, looked up): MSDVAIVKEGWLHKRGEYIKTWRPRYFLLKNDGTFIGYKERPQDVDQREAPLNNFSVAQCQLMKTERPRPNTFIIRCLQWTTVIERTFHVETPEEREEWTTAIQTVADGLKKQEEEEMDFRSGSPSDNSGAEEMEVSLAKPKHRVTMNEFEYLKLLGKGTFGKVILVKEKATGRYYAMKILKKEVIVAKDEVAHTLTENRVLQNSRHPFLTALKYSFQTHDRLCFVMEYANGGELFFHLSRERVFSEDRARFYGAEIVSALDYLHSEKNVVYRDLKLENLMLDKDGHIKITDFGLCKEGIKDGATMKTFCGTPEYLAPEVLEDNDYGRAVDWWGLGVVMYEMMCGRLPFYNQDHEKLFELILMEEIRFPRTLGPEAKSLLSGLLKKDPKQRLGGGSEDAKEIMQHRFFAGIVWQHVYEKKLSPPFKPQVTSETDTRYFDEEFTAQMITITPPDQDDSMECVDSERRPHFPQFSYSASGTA

In experiment [11] the target is human Beta-secretase (BACE), BACE1 (gene 23621) (UniProt P56817). Put plainly: NVS_ENZ_hBACE: NovaScreen (NVS) Enzymatic Assay for human Beta-secretase (BACE) (AID 2283140).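 Further: hits are inhibitors that reduce fluorescent substrate signal versus DMSO.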 The gist of the method:
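Compounds were first tested in duplicate at 25 uM, then actives in concentration series, against recombinant BACE1 from SF9 cells. Enzyme activity was measured by fluorescence intensity 1 hour after dosing, with DMSO as negative control.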

Experiment [12] has as its target human Aurora Kinase A - serine/threonine-protein Kinase 6 (AurA), AURKA (gene 6790) (UniProt O14965). Briefly: NVS_ENZ_hAurA: NovaScreen (NVS) Enzymatic Assay for human Aurora Kinase A - serine/threonine-protein Kinase 6 (AurA) (AID 2283142). The method in brief: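 Cell-free enzymatic assay with human Aurora A, 1 hour after dosing. Fluorescent substrate turnover detected after electrophoretic mobility shift separation of substrate and product. Screened at 25 uM, actives retested in concentration-response up to 50 uM.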

For experiment [13], the target named is human Acid Phosphatase 1 (ACP1), ACP1 (gene 52) (UniProt P24666). Put plainly: NVS_ENZ_hACP1: NovaScreen (NVS) Enzymatic Assay for human Acid Phosphatase 1 (ACP1) (AID 2283136). The gist of the method: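 Recombinant enzyme expressed in Sf9 cells, tested cell-free; activity read by fluorescence with electrophoretic mobility shift separation of substrate and product, 1.5 h after dosing. Primary screen in duplicate at 25 uM, actives then run in concentration series; loss of signal versus DMSO.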

For experiment [14], the target named is human Caspase 4 (CASP4), CASP4 (gene 837) (UniProt P49662). Put plainly: NVS_ENZ_hCASP4: NovaScreen (NVS) Enzymatic Assay for human Caspase 4 (CASP4) (AID 2283143). The gist of the method:
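The cell-free assay used E. coli-expressed enzyme with a fluorogenic substrate, read 2 h after dosing. Signal loss was scored versus DMSO. Screening was in duplicate at 25 uM, then singleton concentration-response up to 50 uM.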

For the next experiment, the target named is Caspase-1 (Homo sapiens) (UniProt P29466). Briefly: NVS_ENZ_hCASP1: NovaScreen (NVS) Enzymatic Assay for human Caspase 1 (CASP1) (AID 2283132). The gist of the method:
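Cell-free enzymatic assay with E. coli-expressed recombinant protein; fluorescence intensity read 1 hour after dosing. Single-concentration duplicate screen at 25 uM, then concentration-response up to 50 uM; activity fitted relative to DMSO, loss of signal meaning inhibition.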

The target in experiment [15] is human Caspase 2 (CASP2), CASP2 (gene 835) (UniProt P42575). Briefly: NVS_ENZ_hCASP2: NovaScreen (NVS) Enzymatic Assay for human Caspase 2 (CASP2) (AID 2283135). The method in brief:
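E. coli-expressed enzyme in a cell-free protease assay, fluorescence read 1 h after dosing. Compounds at 25 uM in duplicate, with concentration-response up to 50 uM for hits; loss of signal against DMSO baseline.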

Sequence of rat CYP2D2, Cyp2d26 (gene 25053) (P10634 whole entry, looked up): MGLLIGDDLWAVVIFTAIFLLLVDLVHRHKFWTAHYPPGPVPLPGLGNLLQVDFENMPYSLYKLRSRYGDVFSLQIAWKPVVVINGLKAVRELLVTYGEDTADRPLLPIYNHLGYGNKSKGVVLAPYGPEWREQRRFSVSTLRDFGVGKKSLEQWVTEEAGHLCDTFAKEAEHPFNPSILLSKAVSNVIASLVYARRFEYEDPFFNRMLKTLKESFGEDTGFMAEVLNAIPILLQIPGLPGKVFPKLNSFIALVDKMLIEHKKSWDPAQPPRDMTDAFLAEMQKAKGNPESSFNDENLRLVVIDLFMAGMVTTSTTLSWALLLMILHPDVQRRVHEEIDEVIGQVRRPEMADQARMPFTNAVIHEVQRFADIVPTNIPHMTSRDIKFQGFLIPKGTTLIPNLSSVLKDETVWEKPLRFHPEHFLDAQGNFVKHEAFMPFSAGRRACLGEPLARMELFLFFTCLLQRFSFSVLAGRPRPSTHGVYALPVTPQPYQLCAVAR
Sequence of human Beta-secretase (BACE), BACE1 (gene 23621) (P56817 whole entry, looked up): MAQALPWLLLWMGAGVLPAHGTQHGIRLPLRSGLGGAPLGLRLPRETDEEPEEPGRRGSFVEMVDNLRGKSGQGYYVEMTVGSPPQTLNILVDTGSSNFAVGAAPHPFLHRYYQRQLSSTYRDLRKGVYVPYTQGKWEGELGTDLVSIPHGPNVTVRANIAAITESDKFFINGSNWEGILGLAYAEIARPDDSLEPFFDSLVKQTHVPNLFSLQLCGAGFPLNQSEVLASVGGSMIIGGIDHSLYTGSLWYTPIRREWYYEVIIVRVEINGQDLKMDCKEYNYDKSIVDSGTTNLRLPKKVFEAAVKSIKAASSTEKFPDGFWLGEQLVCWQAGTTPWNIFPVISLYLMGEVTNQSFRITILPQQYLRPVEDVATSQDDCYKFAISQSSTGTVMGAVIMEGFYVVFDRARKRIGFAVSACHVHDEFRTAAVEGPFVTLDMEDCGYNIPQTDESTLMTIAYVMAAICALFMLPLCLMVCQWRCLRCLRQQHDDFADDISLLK
Sequence of rat CYP2C11, Cyp2c11 (gene 29277) (P08683 whole entry, looked up): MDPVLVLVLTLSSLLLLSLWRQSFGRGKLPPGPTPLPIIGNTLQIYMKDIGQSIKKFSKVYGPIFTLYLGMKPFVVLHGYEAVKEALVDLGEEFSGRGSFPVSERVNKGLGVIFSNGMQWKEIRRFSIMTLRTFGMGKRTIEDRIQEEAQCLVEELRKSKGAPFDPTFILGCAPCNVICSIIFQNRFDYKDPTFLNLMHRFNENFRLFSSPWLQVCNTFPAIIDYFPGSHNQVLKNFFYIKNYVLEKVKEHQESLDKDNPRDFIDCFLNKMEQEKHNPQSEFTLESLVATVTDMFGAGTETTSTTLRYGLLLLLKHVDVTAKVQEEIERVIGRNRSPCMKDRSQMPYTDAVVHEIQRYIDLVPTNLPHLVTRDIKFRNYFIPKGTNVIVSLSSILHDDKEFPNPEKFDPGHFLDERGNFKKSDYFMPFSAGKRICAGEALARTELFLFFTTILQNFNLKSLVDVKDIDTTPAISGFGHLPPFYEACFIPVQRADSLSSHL
Sequence of rat CYP2A2, Cyp2a2 (gene 24895) (P15149 whole entry, looked up): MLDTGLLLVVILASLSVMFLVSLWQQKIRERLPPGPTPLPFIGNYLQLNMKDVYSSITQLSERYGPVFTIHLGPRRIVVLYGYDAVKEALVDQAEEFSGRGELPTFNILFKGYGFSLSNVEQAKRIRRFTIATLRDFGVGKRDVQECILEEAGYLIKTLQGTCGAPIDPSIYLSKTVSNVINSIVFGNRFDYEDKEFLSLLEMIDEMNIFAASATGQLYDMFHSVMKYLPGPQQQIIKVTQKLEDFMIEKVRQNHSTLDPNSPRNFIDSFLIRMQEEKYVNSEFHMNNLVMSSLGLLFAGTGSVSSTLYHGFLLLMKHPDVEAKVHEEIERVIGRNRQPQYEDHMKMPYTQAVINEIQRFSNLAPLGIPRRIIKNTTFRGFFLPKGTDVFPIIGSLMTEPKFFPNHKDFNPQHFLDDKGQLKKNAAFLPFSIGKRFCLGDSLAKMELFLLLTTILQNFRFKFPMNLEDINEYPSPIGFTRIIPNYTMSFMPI

Take `CS/C(C)=N/OC(=O)N(C)SN(C)C(=O)O/N=C(\C)SC`: the AC50 (commonly the midpoint of the concentration-response curve, whichever way the signal moves) was 3.66 µM (active) in [1], 1.12 µM (active) in experiment [2], 3.39 µM (active) in experiment [3] and 4.85 µM (active) in [4]. In addition, in [5], the molecule was classed as inactive.
For `COc1nc(C)nc(NC(=O)NS(=O)(=O)c2ccccc2CCC(F)(F)F)n1`, in the experiment with rat CYP3A1, gene 25642, the AC50 is 7.5 µM (active) and 7.14 µM (active) and 7.37 µM (active). Besides, in [5], the result was inactive.
Turning to `CC(Oc1ccc(Cl)cc1Cl)C(=O)O` (configuration not stated), the molecule was called inactive with Caspase-3 (Homo sapiens).
Regarding `CCON=C(CC)C1=C(O)CC(c2c(C)cc(C)cc2C)CC1=O` (configuration not stated), the AC50 in the experiment with rat CYP3A1, gene 25642 is 4.22 µM (active); in experiment [3], 3 µM (active).
In the case of `CCCC1COC(Cn2cncn2)(c2ccc(Cl)cc2Cl)O1` (configuration not stated), the AC50 is 106 nM (active) and 102 nM (active) in experiment [6]; 1.45 µM (active) in [1]; 7.44 µM (active) and 7.78 µM (active) in experiment [7]; 2.08 µM (active) in the experiment with rat CYP3A1, gene 25642. For the same molecule, the call in experiment [8] was inactive.
In the case of `CC1COC(Cn2cncn2)(c2ccc(Oc3ccc(Cl)cc3)cc2Cl)O1` (configuration not stated), the AC50 in experiment [6] is 127 nM (active); in experiment [1], 1.73 µM (active); in experiment [2] it was 1.08 µM (active); in experiment [9] it was 1.43 µM (active); in [7], 1.4 µM (active); in the experiment on rat CYP3A1, gene 25642, 0.628 µM (active). For the same molecule, the AC50 in [3] is 1.35 µM (active). Also, in [10], the result was inactive.
`O=C(Nc1ccccc1)Nc1ccnc(Cl)c1`: the AC50 was 10 µM (active) in experiment [9], 6.44 µM (active) in [3] and 5.29 µM (active) in experiment [11]. In [8], the molecule was classed as inactive.
With `N#CC(CCc1ccc(Cl)cc1)(Cn1cncn1)c1ccccc1` (configuration not stated), the AC50 was 20 nM (active) in experiment [6]; 0.267 µM (active) in experiment [1]; 0.25 µM (active) in experiment [2]; 0.449 µM (active) in the experiment on rat CYP3A1, gene 25642.
For `CCCCNC(=O)n1c(NC(=O)OC)nc2ccccc21`, the outcome in experiment [10] and in [12] was inactive.
For `O=C(O)c1nc(Cl)ccc1Cl`, the outcome in experiment [4] was inactive.
As to `C=CCC1=C(C)[C@@H](OC(=O)[C@@H]2[C@@H](C=C(C)C)C2(C)C)CC1=O`, the AC50 in experiment [3] is 7.55 µM (active). For the same molecule, in [13], the outcome was inactive.
As to `CC(C)C1(C)N=C(c2nc3ccccc3cc2C(=O)O)NC1=O` (configuration not stated), the molecule was classed as inactive in experiment [14].
For `COP(=S)(OC)Oc1nc(Cl)c(Cl)cc1Cl`, the outcome was “inactive” in the experiment with rat CYP3A1, gene 25642 and “inactive” in [4].
On to `CNC(=S)S`, for which the outcome in experiment [9] was “inactive”; in the experiment on rat CYP3A1, gene 25642, “inactive”; in the experiment with Caspase-1 (Homo sapiens) it was “inactive”; in [15], “inactive”; in experiment [8], “inactive”; in experiment [11] it was “inactive”. The molecule was called inactive in experiment [5], in [12] and in experiment [14]. For the same molecule, the values for the AC50 in [4] and in experiment [13] were 39.9 µM (active) and 9.04 µM (active), respectively.
`OC(c1ccc(Cl)cc1)(c1cncnc1)c1ccccc1Cl` (configuration not stated): the AC50 in experiment [6] is 53.4 nM (active); in experiment [1], 6.58 µM (active); in experiment [2] it was 3.99 µM (active); in experiment [7], 6.92 µM (active); with rat CYP3A1, gene 25642, 2.92 µM (active); in [3], 5.57 µM (active).
Regarding `COc1ccc(C(c2ccc(OC)cc2)C(Cl)(Cl)Cl)cc1`, the outcome in experiment [6] was “inactive”; in [1], “inactive”; in experiment [2], “inactive”; in experiment [9], “inactive”; in [7] it was “inactive”; with rat CYP3A1, gene 25642, “inactive”. Besides, the call in experiment [3] was inactive. Moreover, the AC50 in experiment [8] is 25 µM (active); in experiment [11] it was 33.9 µM (active).
As for `COC(=O)C=C(C)OP(=O)(OC)OC`, the AC50 in [4] is 6 µM (active).
Regarding `CON(C)C(=O)Nc1ccc(Cl)c(Cl)c1`, the half-maximal activity concentration (AC50) in [9] is 8.64 µM (active) and 6.6 µM (active). For the same molecule, the outcome in the experiment with rat CYP3A1, gene 25642 was “inactive”; in [10], “inactive”.
On to `COC(=O)C(C)Oc1ccc(Oc2ccc(Cl)cc2Cl)cc1` (configuration not stated), for which, in experiment [7], the AC50 is 7.38 µM (active) and 10 µM (active); the molecule was classed as inactive. In addition, the concentration at half-maximal activity (AC50) in [11] was 5.69 µM (active) and 16.3 µM (active) and 5.37 µM (active).
